Our source for the fold change permeability values is PubChem BioAssay.

Where “and” joins values, the source holds several entries; their conditions need not be identical. Equal entries are not always repeated. Some compounds were tested as several samples or in several runs, with calls that do not always agree. Calls of active or inactive are those of the source. Rule as the data show it: active = fold change permeability below about 0.7 or above about 1.3; inactive = in between.

The nature of this assay: compounds altering in vitro BBB leakiness – cell-based, FITC-avidin fluorescence, HTS, primary screen (AID 1963498). Also: test concentration not given here. The settings on record: brain endothelial barrier, actives lie on both sides.
Consider `CCN(C)C(=O)C1(CCOc2ccccc2)CCN(Cc2ccc(O)c(Cl)c2)CC1`, for which the fold change permeability is 1 (inactive). Then `CCC(C)N(C)C(=O)c1cc2ccccc2c(-c2ccccc2Cl)n1` (stereo not given), with 0.9 (inactive); and `Cc1ccc(C(=O)N(CCCN)C(c2oc3cc(Cl)ccc3c(=O)c2Cc2ccccc2)C(C)C)cc1` (stereo not given), with 1.6 (active); and `N=c1nc(N2CCCCC2)cc(N)n1O`, with 0.9 (inactive). The figure for `CC[C@H](NC(=O)c1c(C)c(-c2ccccc2)nc2ccccc12)c1ccccc1` is 1 (inactive).

On to `NC[C@@H]1O[C@H](c2ccccc2)Cc2c1ccc(O)c2O`, for which the fold change permeability was 1.3 (active).

With `CC(=O)/C(C)=N/O`, the fold change permeability is 1 (inactive).

For the compound `C[C@H]1O[C@@H](n2cc(F)c(=O)[nH]c2=O)[C@H](O)[C@@H]1O`, the fold change permeability is 0.8 (inactive). Turning to `O=P(O)(O)C(O)(Cn1ccnc1)P(=O)(O)O`, the fold change permeability is 0.8 (inactive). For `CC(=O)Nc1ccc(C(=O)Nc2ccc(F)cc2N)cc1`, the fold change permeability is 0.8 (inactive).

On to `O=C(O)/C=C\C(=O)Nc1ccc(Oc2cccc(Oc3ccc(NC(=O)/C=C\C(=O)O)cc3)c2)cc1`, for which the fold change permeability is 0.9 (inactive). As for `CC(C)c1ccc2oc3nc(N)c(C(=O)O)cc3c(=O)c2c1`, the fold change permeability was 1 (inactive).

Turning to `Cc1cccc(-c2[nH]c(C(C)(C)C)nc2-c2ccc3nccnc3c2)n1`, the fold change permeability is 1.4 (active). Consider `O=C1NC(c2cccc([N+](=O)[O-])c2)=CCN1c1ccccc1O`, for which the fold change permeability is 0.9 (inactive). Then `CC(C)(C)c1ccc(S(=O)(=O)/C=C/C#N)cc1`, with 1.2 (inactive). The figure for `Cc1ccc(S(=O)(=O)N[C@@H](Cc2ccccc2)C(=O)CCl)cc1` is 1.8 (active); for `CN1C[C@H](C(=O)N[C@]2(C)O[C@@]3(O)[C@@H]4CCCN4C(=O)[C@H](Cc4ccccc4)N3C2=O)C[C@@H]2c3cccc4[nH]cc(c34)C[C@H]21` it is 1.4 (active).

For `N[C@H](C(=O)O)[C@H](Cc1ccccc1)C(=O)O`, the fold change permeability was 1.2 (inactive).

As for `CN1CCN(C2=Nc3ccccc3Oc3ccc(Cl)cc32)CC1`, the fold change permeability was 1.3 (active). For `CCCOc1ccccc1-c1nc2n[nH]nc2c(=O)[nH]1`, the fold change permeability is 1.9 (active).

Turning to `CC(C)C(=O)Nc1n[nH]c2cc(-c3cccc(NS(=O)(=O)C4CC4)c3)ccc12`, the fold change permeability was 1.2 (inactive). The figure for `CC1CNCCN1S(=O)(=O)c1cccc2cnccc12` (stereo not given) is 1.1 (inactive); for `CC(/C=C1\SC(=S)N(CC(=O)O)C1=O)=C\c1ccccc1` it is 1 (inactive); for `CC(N)=O` it is 0.9 (inactive). For the compound `CC(C)NCC(O)c1ccc(O)c(O)c1` (stereo not given), the fold change permeability was 1.4 (active). The figure for `Cc1cc(CN)cc(C)c1NC(=O)c1ccc(-c2cc(Cl)ccc2Cl)o1` is 1.5 (active); for `CC(C)NC[C@H](O)c1ccc(O)c(O)c1` it is 1.2 (inactive) and 1.8 (active).

Turning to `O=C(O)c1cc([N+](=O)[O-])ccc1NCCCc1ccccc1`, the fold change permeability is 1 (inactive). Consider `NC(N)=NC(N)=Nc1cccc(Cl)c1`, for which the fold change permeability was 1.2 (inactive). As for `O=C(O)C1CCNCC1`, the fold change permeability was 1.2 (inactive). Then `CN1CCN(C(c2ccccc2)c2ccc(Cl)cc2)CC1` (stereo not given), with 1.7 (active); and `C[C@@](Cc1ccc(O)c(O)c1)(NN)C(=O)O`, with 1.2 (inactive). Then `CC(C)Cc1ccc([C@H](C)C(=O)O)cc1`, with 2.3 (active); and `CCCCCCNc1nc(NC2CCN(C)CC2)c2cc(OC)c(OC)cc2n1`, with 1 (inactive); and `CC(C)[C@H]1c2ccc(F)cc2CC[C@@]1(CCN(C)CCCc1nc2ccccc2[nH]1)OC(=O)C1CC1`, with 1.3 (active). In the case of `COc1cc(CC(=O)O)ccc1O`, the fold change permeability is 1.1 (inactive). As for `COc1ccccc1CN[C@H]1CCCN[C@H]1c1ccccc1`, the fold change permeability is 0.7 (active). The figure for `Cc1ccc(S(=O)(=O)NC(=O)NN2CCCCCC2)cc1` is 1 (inactive). Regarding `COc1ccccc1OCCNCC(O)COc1cccc2[nH]c3ccccc3c12` (stereo not given), the fold change permeability is 1.7 (active). Then `Cc1ccc(Cl)c(Nc2ccccc2C(=O)O)c1Cl`, with 1.3 (active).
